Assay outcomes (PubChem BioAssay)
The list is not random: actives were taken first. Their share in the collection is about 19%.
DT40 TDP1 CPT = DT40-hTDP1 cell growth loss with CPT. AID 686979. Potency, µM (titrated, usually from 46.2 µM), for the others: at the top dose activity change, negative = growth inhibition, hits mostly inhibitors. 12% of 420,000 active. chicken DT40 Tdp1-/-;hTDP1 cells + 20 nM CPT, ATP luminescence, 48 h; note: potency is the fitted concentration of half-maximal effect; % is set by controls: 0 for no effect and ±100 for the full control effect; nearly all actives have a fitted effect of over 55% in size
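Chicken DT40 Tdp1-/- cells complemented with human TDP1, 400 cells/well, exposed to compounds plus 20 nM camptothecin for at least 48 h at 37 C; viability read as ATP content by CellTiter-Glo luminescence.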
TDP1 block = blocks human tyrosyl-DNA phosphodiesterase 1; Q9NUW8; recombinant TDP1, AlphaScreen DNA substrate cleavage; Potency, µM (series often up to 130 µM), inactives show at the highest dose activity change, negative = inhibition, actives largely listed as inhibitors; 0.28% of 350,000 active; AID 485290; note: potency is the fitted concentration of half-maximal effect; % is set by controls: 0 for no effect and ±100 for the full control effect; nearly all actives have a fitted effect of over 40% in size
Target sequence (Q9NUW8 whole entry, looked up): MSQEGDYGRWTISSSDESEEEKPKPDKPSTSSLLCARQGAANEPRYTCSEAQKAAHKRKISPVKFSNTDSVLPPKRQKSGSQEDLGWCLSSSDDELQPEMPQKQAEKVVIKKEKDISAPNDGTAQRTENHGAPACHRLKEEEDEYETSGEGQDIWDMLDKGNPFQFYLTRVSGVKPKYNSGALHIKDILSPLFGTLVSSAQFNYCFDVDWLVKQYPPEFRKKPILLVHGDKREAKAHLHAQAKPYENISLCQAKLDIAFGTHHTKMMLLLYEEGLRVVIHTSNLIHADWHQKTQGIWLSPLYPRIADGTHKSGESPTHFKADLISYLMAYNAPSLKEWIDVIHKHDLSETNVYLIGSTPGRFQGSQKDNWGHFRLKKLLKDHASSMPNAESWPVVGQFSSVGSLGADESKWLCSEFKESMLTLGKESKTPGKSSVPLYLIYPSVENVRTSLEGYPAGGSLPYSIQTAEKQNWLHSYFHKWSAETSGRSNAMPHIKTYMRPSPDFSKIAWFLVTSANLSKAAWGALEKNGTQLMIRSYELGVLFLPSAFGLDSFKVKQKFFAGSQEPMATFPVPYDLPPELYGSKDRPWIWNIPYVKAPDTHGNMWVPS
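Compounds were preincubated with Tdp1 (1 nM final) for 15 min at room temperature before substrate (15 nM final) started a 5 min reaction; beads (10 ug/ml final) were then added for 10 min before AlphaScreen detection.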
HepG2 viability = counter-screen for TGF-b inhibitors: cytotoxicity in HepG2 cells; HepG2 CAGA-GFP viability, ATP luminescence, 18 h; Potency, µM (top dose mostly 46.1 µM), for the others: at the top dose activity change, negative = cytotoxicity, hits mostly cytotoxic; 0.76% of 410,000 active; note: potency is the fitted concentration of half-maximal effect
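HepG2 CAGA-GFP cells (1000/well, DMEM with 1% FBS) received compound, then TGF-beta at 500 pg/mL final, and were incubated 18 hours at 37 degrees C. Viability was read by CellTiter-Glo luminescence. Media-only wells were set as complete cell-killing and DMSO as no toxicity.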
IL-1B inflam inh = blocks inflammasome-driven IL-1 beta release. THP-1 LPS/ATP IL-1B secretion, AlphaLISA, 16 h; hits give low values. activity change, % at 57.5 µM. 4.7% of 360,000 active. AID 743279; in the data active = activity change below about -50%; inconclusive = mostly about -30% to -49%; note: % is set by controls: 0 for no effect and ±100 for the full control effect
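THP-1 cells pretreated 1 hr with compounds (up to 57.5 uM final), then stimulated with LPS (250 ng/mL final) plus ATP (1.25 mM final); secreted IL-1B measured by AlphaLISA after 16 hr, decreased signal indicating inhibition.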
DT40 TDP1 no CPT = qHTS for Inhibitors of human tyrosyl-DNA phosphodiesterase 1 (TDP1): qHTS in cells in absence of CPT; DT40 Tdp1-/- hTDP1 cells, no CPT, ATP luminescence, 48 h; Potency, µM (doses to about 46.2 µM), without a hit: top-dose activity change, negative = growth inhibition, hits mostly inhibitors; 15% of 420,000 active; AID 686978, 2013; note: potency is the fitted concentration of half-maximal effect; % is set by controls: 0 for no effect and ±100 for the full control effect; nearly all actives have a fitted effect of over 55% in size
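Growth of hTDP1-complemented DT40 Tdp1-knockout cells is measured by ATP luminescence after at least 48 hr compound exposure at 37 °C, with DMSO substituting for the 20 nM CPT used in the parallel screen.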
TGFb SMAD3 inh = TGF-b pathway inhibition; Potency, µM (titrated, usually from 46.1 µM), inactives show at the highest dose activity, negative = inhibition, actives largely listed as inhibitors; HepG2 CAGA-GFP TGF-b/SMAD3 reporter, GFP fluorescence, 18 h; TGF-beta stimulated, 500 pg/mL final; 1.2% of 410,000 active; AID 588855; note: potency is the fitted concentration of half-maximal effect; % is set by controls: 0 for no effect and ±100 for the full control effect; nearly all actives have a fitted effect of over 65% in size
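Per well, imaged GFP fluorescence of HEPG2 CAGA-GFP cells gives the signal; cells get compound, then TGF-beta (500 pg/mL final), 18 h at 37 degrees C; %Activity versus -TGF-beta and +DMSO controls.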
An asterisk follows results filed as active; ? = inconclusive; nt = no result given; [ ] = dose if it differs, or a comment. Unless noted, calls come from the whole dose curve; as a rule, active = well fitted curve in the direction sought with a large enough effect; inconclusive = small, poorly fitted or top-dose-only effect, or another doubt; inactive = no such curve, though single readings can be large; an effect the other way counts as inactive or inconclusive.

SMILES	DT40 TDP1 CPT	TDP1 block	HepG2 viability	IL-1B inflam inh	DT40 TDP1 no CPT	TGFb SMAD3 inh
Cc1scc(C(=O)N/N=C/c2ccc([N+](=O)[O-])o2)c1C	nt	2.3%	nt	nt	nt	nt
Clc1ccc(CNc2ncnc3nc[nH]c23)cc1	?	2.2%	-1.6%	nt	?	10.7%
CCc1nn(CC(=O)NCCC(C)C)c(=O)c2cc3occc3n12	-12.7%	2.5%	5.7%	nt	?	-4.3%
C/C(CC(=O)Nc1ccc(N(C)C)cc1)=N\NC(=O)c1ccccn1	?	9.5%	30.5%	-15.0	14.6µM*	35.8%
CCC(CC)C(=O)Nc1cccc(S(=O)(=O)c2cccc(NC(=O)C(CC)CC)c2)c1	-17.4%	5.1%	-3.6%	35.2	-1.9%	-5.8%
O=C(NCc1ccco1)c1ccc2c(=O)n(-c3ccccc3)c(=O)n(Cc3cccc(F)c3)c2c1	nt	5.3%	nt	nt	nt	nt
CCCn1cc(S(=O)(=O)c2ccccc2)c(=O)c2cc(CC)ccc21	6.3%	6.5%	-0.6%	-50.2*	5.4%	-3.5%
CCCN(CCC)C(=O)Cn1c(=O)n(-c2ccc(CC)cc2)c(=O)c2ccc(C(=O)NCCc3ccccc3)cc21	11.6µM*	0.0%	1.9%	nt	7.31µM*	-3.1%
CCOc1ccc(NC(=S)Nc2cc(OC)c(Cl)cc2OC)cc1	14.6µM*	0.0%	1.0%	10.8	?	?
Brc1ccc2nc(-c3ccco3)c(Cc3ccccc3)n2c1	?	nt	-37.6%	-22.5	?	?
CCCn1c(=N)n(CC(O)COc2cccc(C)c2)c2ccccc21 (stereo not given)	16.4µM*	-2.9%	-55.4%	?	14.6µM*	-0.7%
COCCn1c(-c2ccc(SC)cc2)nc2c1c(=O)[nH]c(=O)n2CC(C)C	-14.4%	-3.4%	-14.5%	22.7	-25.8%	-7.3%
COc1ccc(CNC(=O)NCc2ccc(OC)c(OC)c2)cc1OC	-9.6%	0.0%	-20.5%	30.4	-6.2%	-9.3%
Cc1ccc(C)c(NC(=O)c2cc(S(=O)(=O)NCCc3ccccc3)ccc2F)c1	23.1µM*	2.6%	-16.8%	nt	?	?
COc1cc(OC)cc(-c2c(C#Cc3ccsc3)c3cc(-c4ccc(N(C)C)nc4)ccc3n2C)c1	?	0.7%	-3.9%	13.7	20.6µM*	6.8%
O=c1c(C=NCC2CCCO2)c(-c2ccccc2)[nH]n1-c1ccc([N+](=O)[O-])cc1 (stereo not given)	?	7.1%	-15.7%	-13.1	?	-7.6%
Cc1ccccc1NC(=O)c1ccc(CNS(=O)(=O)c2ccc3c(c2)C(C)(C)C(=O)N3C)cc1	?	2.6%	-1.3%	nt	?	3.0%
CC(=NNC(=S)SCc1ccccc1)c1ccccn1	0.0517µM*	nt	-31.9%	-3.3	0.0411µM*	?
CCOc1ccc(NC(=O)c2oc3ccccc3c2NC(=O)Cc2cccc(C)c2)cc1	-28.0%	3.8%	3.0%	nt	?	1.7%
COc1ccc2c(c1)C(SCC(=O)NCCc1ccc(Cl)cc1)CC(C)(C)O2 (stereo not given)	16.4µM*	1.3%	-29.6%	-12.7	?	?
Cc1ccc(-c2cc(C(=O)N/N=C/c3cccnc3)n[nH]2)o1	-1.3%	5.1%	1.2%	-14.1	-28.5%	-16.2%
Cn1c2ccccc2c2nnc(SCCN3CCOCC3)nc21	?	nt	-17.6%	7.2	-17.7%	-16.9%
CN(C)c1ccc(Nc2nc(N)c([N+](=O)[O-])c(N3CCOCC3)n2)cc1	?	10.5%	-22.2%	-86.7*	25.9µM*	-29.3%
CCNC(=O)C1CCN(Cc2cc3ccccc3n2Cc2ccc(C)cc2)CC1	23.1µM*	-3.4%	-26.2%	nt	20.6µM*	-4.3%
CCc1[nH]nc(C(=O)NC2CCCN(Cc3ccccc3F)C2)c1C (stereo not given)	-22.4%	1.3%	0.5%	16.1	-8.2%	4.2%
SMILES	DT40 TDP1 CPT	TDP1 block	HepG2 viability	IL-1B inflam inh	DT40 TDP1 no CPT	TGFb SMAD3 inh
O=C(NCC(c1ccco1)N1CCOCC1)c1ccc(F)c(F)c1 (stereo not given)	-2.8%	-0.1%	-1.4%	17.3	-6.6%	1.4%
CCOC(=O)C[C@H]1c2ccccc2S(=O)(=O)N1Cc1cc(OC)c(OC)c(OC)c1	14.6µM*	nt	-62.8%	0.0	10.3µM*	0.6%
O=C(c1ccc2c(Cl)c3c(nc2c1)CCCC3)N1CCN(c2ccccc2)CC1	0.6%	2.3%	-6.2%	nt	-9.7%	-15.6%
Cc1ccc2nc(C)cc(N/N=C/c3ccccc3O)c2c1	-10.3%	nt	-26.9%	-17.8	-12.0%	-12.8%
O=S(=O)(Nc1ccc(O)c2ccccc12)c1cccs1	2.06µM*	nt	-68.6%	-98.9*	4.61µM*	?
Cc1ccc(-c2csc(NC(=O)c3c(C)noc3C)n2)s1	5.17µM*	1.0%	-2.0%	-10.0	4.11µM*	?
Cc1c(C(=O)Nc2cccc(C#N)c2)sc2nc3n(c(=O)c12)CCCCC3	16.4µM*	11.7%	-20.5%	nt	13µM*	-16.0%
